Results on 21 compounds are retold here after PubChem BioAssay (NCI).

Assay [1] can be described thus: NCI Yeast Anticancer Drug Screen. Data for the rad50 strain (AID 155).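 Also: 0% = growth of vehicle-only cultures of the same strain.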 The following applies: S. cerevisiae rad50 strain growth inhibition, stronger effect = higher value; at 50.0 µM unless noted. Summed up: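 Genetically altered yeast (DNA repair pathway); compound treatment; growth inhibition vs vehicle ctrl.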
Assay [2] is described as follows: NCI Yeast Anticancer Drug Screen. Data for the mec2-1 strain (AID 157). As to conditions: S. cerevisiae mec2-1 strain, stronger effect = higher value; at 50.0 µM unless noted. Summed up:
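Growth inhibition is read against vehicle-treated controls after compound exposure of the mec2-1 yeast strain, which is defective in DNA damage repair or cell cycle control.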

The nature of assay [3]: NCI Yeast Anticancer Drug Screen. Data for the sgs1 mgt1 strain (AID 161).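 Also: 0% = growth of cultures given vehicle only.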 As to conditions: S. cerevisiae sgs1 mgt1 strain, stronger effect = higher value; at 50.0 µM unless noted. Summed up: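 Percent growth inhibition was derived by comparing compound-exposed mutant yeast with vehicle-exposed cultures. The strain carries alterations in DNA damage repair.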
A short description of assay [4]: NCI Yeast Anticancer Drug Screen. Data for the cln2 rad14 strain (AID 165).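 Also: 0% = growth equal to vehicle treated cultures.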 The following applies: S. cerevisiae cln2 rad14 strain, stronger effect = higher value; at 50.0 µM unless noted. In a few lines: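 Growth inhibition, relative to vehicle-treated controls, is the read-out. The test organism is a yeast strain with defined genetic alterations, cln2 rad14.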
Assay [5] can be described thus: NCI Yeast Anticancer Drug Screen. Data for the bub3 strain (AID 167). As to conditions: S. cerevisiae bub3 mutant strain, stronger effect = higher value; at 50.0 µM unless noted. Summed up: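 Yeast carrying a defined mutation is treated with each compound, and growth is compared with that of vehicle-exposed cells to give inhibition.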
The nature of assay [6]: NCI Yeast Anticancer Drug Screen. Data for the mlh1 rad18 strain (AID 175). The following applies: S. cerevisiae mlh1 rad18 strain growth inhibition, stronger effect = higher value; at 50.0 µM unless noted. Summed up:
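Cells of a genetically altered yeast strain, deficient in DNA damage repair, were treated with compound. Their growth was then compared with that of vehicle-treated cultures to give inhibition.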

SMILES strings stand for the structures. About 79,000 compounds went through this panel and 15% of them were active in at least one assay; those are over-represented in the sample as a whole. A number with no mark means an inactive call. Active and inactive are the calls of the source. Rule as the data show it: active = growth inhibition above about 70%; inactive = the rest.

`CN(C)c1nc(NC(=O)NC(=O)c2c(F)cccc2F)nc(N(C)C)n1`: the growth inhibition in assay [1] is -2%; in assay [2], 11.3%; in assay [3] it was 1.55%; in assay [4], 8.45%; in assay [5], 18.8%; in assay [6] it was 10.3%.
With `O=C(CSS(=O)(=O)O)Nc1ccccc1`, the growth inhibition was 17.6% in assay [1]; -0.65% in assay [2]; 7.5% in assay [3]; 14.6% in assay [4]; 9.65% in assay [5]; -8.05% in assay [6].
On to `NC(=O)c1ccccc1NC(=O)C(=O)C(C(=O)c1ccc(Cl)c(Cl)c1)C1OC(=O)c2ccccc21` (stereo unspecified), for which the growth inhibition in assay [1] is 53.2%; in assay [2], 46.9%; in assay [3], 32.9%; in assay [4] it was 67.5%; in assay [5], 57.9%; in assay [6], 44.6%.
In the case of `COc1ccc(NC(=O)/C(=N\NC(=O)C[n+]2ccccc2)c2c(O)c3ccc(O)cc3oc2=O)c([N+](=O)[O-])c1`, the growth inhibition in assay [1] is 26.6%; in assay [2], 47.2%; in assay [3], 29.4%; in assay [4], 7.55%; in assay [5] it was 39.5%; in assay [6] it was 39.1%.
With `CCN(CC)CCC1CCCCN1CC(=O)N1c2ccccc2NC(=O)c2ccccc21` (stereo unspecified), the growth inhibition was -2.9% in assay [1]; 2% in assay [2]; 8.9% in assay [3]; 8.2% in assay [4]; -0.9% in assay [5]; 0.25% in assay [6].
`CCOC(=O)Nc1ccccc1OCC`: the growth inhibition in assay [1] is -10.6%; in assay [2] it was 2%; in assay [3] it was -4.3%; in assay [4] it was -90%; in assay [5] it was 6.2%; in assay [6], -3.45%.
In the case of `Nn1c(N=Nc2c(O)[nH]c3ccccc23)n[nH]c1=S`, the growth inhibition in assay [1] was 45.9%; in assay [2], 5.5%; in assay [3], 57%; in assay [4] it was 15.9%; in assay [5], 6.35%; in assay [6], 23.9%.
On to `CCOC(=O)C(=O)C(NC(=O)Cc1ccccc1)C(=O)OCC` (stereo unspecified), for which the growth inhibition in assay [1] was 27.2%; in assay [2], -8.55%; in assay [3], 1.85%; in assay [4], -15.8%; in assay [5], -0.25%; in assay [6] it was 17.1%.
Turning to `COc1ccc(/C(Cc2ccccc2)=N/Nc2ccc([N+](=O)[O-])c([N+](=O)[O-])c2)cc1`, the growth inhibition was 48.1% in assay [1]; -8.15% in assay [2]; 23.5% in assay [3]; 6.35% in assay [4]; 9.7% in assay [5]; 20.1% in assay [6].
Consider `Cc1ccc(Nc2cc(C(=O)O)c(Nc3ccc(C)cc3)cc2C(=O)O)cc1`, for which the growth inhibition is 0.7% in assay [1]; -10.6% in assay [2]; 12.3% in assay [3]; 33.4% in assay [4]; 7.85% in assay [5]; 6.9% in assay [6].
Consider `CCOc1ccc(NC(=O)C(=O)CC(=O)c2c(C)n([O-])c3ccccc3[n+]2=O)cc1`, for which the growth inhibition in assay [1] was -5.95%; in assay [2], 3.8%; in assay [3] it was -34.5%; in assay [4] it was 7.2%; in assay [5], 0.1%; in assay [6], -10.8%.
Consider `COc1cccc(-c2cc(=O)c3cc(N4CCOCC4)ccc3[nH]2)c1`, for which the growth inhibition is -35.9% in assay [1]; -27.9% in assay [2]; -22.9% in assay [3]; -2% in assay [4]; -40.9% in assay [5]; -58.2% in assay [6].
Consider `CC12CC(O)C3C(CCC4CC(O)CCC43C)C1CCC2C(=O)CO` (stereo unspecified), for which the growth inhibition in assay [1] was 13.6%; in assay [2], 14.2%; in assay [3], 7.3%; in assay [4], 13.2%; in assay [5], 12.1%; in assay [6] it was 10.4%.
Take `COc1c(Cl)cc(C(c2cc(Cl)c(OC)c(Cl)c2)C(Cl)(Cl)Cl)cc1Cl`: the growth inhibition in assay [1] was -11.7%; in assay [2], -16.4%; in assay [3] it was -13%; in assay [4] it was -23.7%; in assay [5], -3.95%; in assay [6], 10.4%.
`Cc1cc(=O)n2nc(CCl)sc2n1`: the growth inhibition in assay [1] was 9.65%; in assay [2], 10.2%; in assay [3], 6.15%; in assay [4], -8%; in assay [5], 11.3%; in assay [6] it was 10.1%.
With `COC(=O)c1cc(C)n(C)c(=O)c1CN`, the growth inhibition is -6.4% in assay [1]; 4.85% in assay [2]; -8.6% in assay [3]; -22.4% in assay [4]; -8.8% in assay [5]; 0.8% in assay [6].
Turning to `CCCCOC(=O)/C=C/C(=O)OCCCC`, the growth inhibition is -34.6% in assay [1]; 9.6% in assay [2]; 8.85% in assay [3]; 4% in assay [4]; -0.45% in assay [5]; 43.9% in assay [6].
`Cc1ccc(-c2c(C)c(-c3ccccc3)c(-c3ccccc3)c(C)c2-c2ccccc2)cc1C`: the growth inhibition in assay [1] was 63.3%; in assay [2], 77.3% (active); in assay [3], 25.8%; in assay [4], 82% (active); in assay [5], 97.5% (active); in assay [6], 65%.
Consider `NC(=O)OCCOC(N)=O`, for which the growth inhibition in assay [1] is 7.5%; in assay [2] it was 1%; in assay [3], -31.9%; in assay [4], -9.95%; in assay [5] it was 15.8%; in assay [6] it was 2.55%.
Consider `C=C(c1c(C)cccc1OC(C)=O)c1c(C)cccc1OC(C)=O`, for which the growth inhibition in assay [1] was -8.8%; in assay [2] it was -10.6%; in assay [3], -0.6%; in assay [4], -9.1%; in assay [5], 17.3%; in assay [6], -6.55%.
Regarding `CCOC(=O)c1[nH]c(C)c(/C=N/O)c1C`, the growth inhibition in assay [1] was 22.9%; in assay [2], -1.8%; in assay [3], 6.65%; in assay [4] it was 13.6%; in assay [5] it was 10.1%; in assay [6], 15.2%.
